The source of these data is PubChem BioAssay (Tox21).

Results filed as inconclusive are left out. Unmarked numbers belong to inactive results. Calls follow the shape of the dose curve; as a rule, active = well fitted cell-killing curve with a large enough effect in the repeat runs; inconclusive = weak or mixed curves, or effect the other way; inactive = flat fitted curve, though single readings scatter.
% is scaled to controls: 0 for no effect and ±100 for the full control effect.

A short description of this assay: qHTS RealTime-Glo MT Cell Viability Assay in HEK293 cells - 24 hour (AID 1224886). Also: top concentration of the series differs between compounds; nearly all actives have a fitted effect of over 50% in size. To be noted: RealTime-Glo luminescence; series mostly up to 76.8 µM; activity change, negative = cytotoxicity: at the top concentration. The source says: National Center for Advancing Translational Sciences [NCATS]
NIH Chemical Genomics Center [NCGC]
U.S. Environmental Protection Agency [EPA]
National Institutes of Environmental Health Sciences [NIEHS]
National Toxicology Program [NTP]
U.S. Food and Drug Administration [FDA]
Measure of cell viability is critical in the cell-base assay. Analysis of cell viability is necessary for the characterization of cell responses to cytotoxic drugs and environmental stress. A RealTime-Glo MT Cell Viability Assay to monitor cell viability in real time of continues cell culture during 40 hours of compound treatment was used to screen Tox21 10K library compounds in Hek293 cells. The RealTime-Glo MT Cell Viability Assay is a nonlytic, homogeneous, bioluminescent method to measure cell viability in real time using a simple, plate-based method. The assay involves adding NanoLuc luciferase and a cell-permeant prosubstrate to cells in culture. Viable cells reduce the proprietary prosubstrate to generate a substrate for NanoLuc luciferase. This substrate diffuses from cells into the surrounding culture medium, where it is rapidly used by the NanoLuc Enzyme to produce a luminescent signal. The signal correlates with the number of viable cells, making the assay well suited for cytotoxicity studies.
Tox21 Assay Protocol Summary:
The mixture of Hek293 cell suspension and reagents were dispensed at 600cells/6 ul/well in 1536-well tissue culture treated black solid bottom plates using a Multidrop dispenser. After the assay plates were incubated at a 37 C/5% CO2 incubator for 5 hours, 23 nL of compounds dissolved in DMSO, positive and negative controls was transferred to the assay plate by a pintool work station. The plates were incubated at 37 C for 40 hours. The luminescence intensity were measured at 0h, 8h, 16h, 24h, 32h and 40h time points using ViewLux plate reader during compound treatment.
A general note: Quantitative high-throughput screening tests each substance at several concentrations.
On to `CC(=O)Nc1ccc(C)cc1`, for which the “activity change, negative = cytotoxicity” value is -10.1%.
For `C1=C\CC/C=C\CC/1` the value was 15%; for `C1=CCC(c2ccccc2)CC1` (stereo not given), 8.02%.
For `Cc1ccccc1N1CCN(CCc2nnc3n2CCCC3)CC1`, the “activity change, negative = cytotoxicity” value was -6.56% [at 35.3 µM].
As to `CCCCCCCCOC(C)=O`, the “activity change, negative = cytotoxicity” value was 10.1%.
In the case of `CCCOCCOCCOCCO`, the “activity change, negative = cytotoxicity” value is -17.9%.
Under `Cc1oc(=O)oc1CN1CCN(c2cc3c(cc2F)c(=O)c(C(=O)O)c2n3C(C)S2)CC1` (stereo not given) stands 1.73% [at 35.3 µM]; under `CCOC(=O)C(=O)c1csc(NC=O)n1`, 5.22% [at 35.3 µM].
For `CC(C)CCCC(C)CC=O` (stereo not given) the value was -4.76%; for `CC(CC(=O)O)CC(C)(C)C` (stereo not given), -0.617%; for `Nc1nc(=O)n([C@@H]2O[C@H](CO)[C@@H](O)[C@@H]2F)cc1I`, -1.49% [at 35.3 µM].
Under `Cc1ccccc1C` stands 14.1%.
Take `O=C1OC(=O)c2ccccc21`: the “activity change, negative = cytotoxicity” value was -12.7%.
Under `CN[C@@H]1[C@H](O)[C@H](NC)[C@H]2O[C@@]3(O)C(=O)C[C@@H](C)O[C@H]3O[C@@H]2[C@H]1O` stands 0.821% [at 35.3 µM]; under `Cc1ncc([N+](=O)[O-])n1CC(O)CCl` (stereo not given), 2.33% [at 35.3 µM].
Under `CC(C)(CO)[C@@H](O)C(=O)NCCCO` stands 0.508% [at 35.3 µM]; under `CCC(C)(C)C1CCC(=O)CC1`, 12.3%.
Consider `CNCc1ccccc1`, for which the “activity change, negative = cytotoxicity” value is -1.03% [at 35.3 µM].
Regarding `CCNC(=O)NCCCOc1cccc(CN2CCCCC2)c1`, the “activity change, negative = cytotoxicity” value is -5.22% [at 35.3 µM].
Consider `CCCCCC1Nc2cc(C(F)(F)F)c(S(N)(=O)=O)cc2S(=O)(=O)N1` (stereo not given), for which the “activity change, negative = cytotoxicity” value was 0.126% [at 35.3 µM].
On to `O=S(=O)(O)SSS(=O)(=O)O`, for which the “activity change, negative = cytotoxicity” value was 0.171%.
Turning to `C=C[C@@H](C)CCC=C(C)C`, the “activity change, negative = cytotoxicity” value is 9.16%.
With `COC(/C=C(\C)CCC=C(C)C)OC`, the “activity change, negative = cytotoxicity” value was 0.73%.
For `CCOc1ccc(NC(=O)OC(C)C)cc1OCC` the value was -18.3%.
Under `CCCCCCCCCCCCCCCCCCN(C)C` stands 0.073% [at 35.3 µM]; under `NC(=O)NC(=O)Cc1ccccc1`, 2.74% [at 35.3 µM]; under `Nc1cc(S(=O)(=O)O)ccc1S(=O)(=O)O`, 23.4%.
Regarding `CC(=O)c1ccc2c(c1)CCCC2`, the “activity change, negative = cytotoxicity” value is -8.86%.
For `CCCCC/C=C/CC(=O)OC` the value was 1.32%; for `CC(=O)c1ccc(OCC(=O)N2CCCCC2)cc1`, 2.25% [at 35.3 µM].
With `NC(Cc1c[nH]c2ccccc12)C(=O)O` (stereo not given), the “activity change, negative = cytotoxicity” value is 10.1% [at 35.3 µM].
Take `O=C(O)c1c(Cl)ccc(Cl)c1Cl`: the “activity change, negative = cytotoxicity” value was -0.199%.
Under `CC1(N)CCC(C(C)(C)N)CC1` (stereo not given) stands 0.72%.
For `CO[Si](CCCCl)(OC)OC` the value was 22%; for `Nc1cc(Cl)cc(S(=O)(=O)O)c1O`, -4.53%.
For `CC(Cl)COP(=O)(OCC(C)Cl)OCC(C)Cl` (stereo not given) the value was -0.554%.
For the compound `Nc1ccnc(=O)[nH]1`, the “activity change, negative = cytotoxicity” value is 3.59%.
For `NS(=O)(=O)c1ccccc1OC(F)(F)F` the value was 15.1%; for `NS(=O)(=O)c1ccc(Cl)c(S(N)(=O)=O)c1`, 8.78% [at 35.3 µM]; for `CCCCC(CC)C(=O)OC(C)C` (stereo not given), -1.67%.
